Assay outcomes from PubChem BioAssay.
CHO-K1 Ca PAM: M1 PAM counterscreen hit in parental CHO-K1 cells; ATP EC20, Fluo-8 calcium fluorescence; 0% at ATP EC20, 100% at ATP max; activation, % at 3 µM; 360,000 compounds, 0.02% hits;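 active means activation above the run cutoff, the mean activation of all test compounds plus 3 SD, cut at about 40% in these data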;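 further: peak over basal fluorescence ratio in a 140 s read after ATP addition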
M1 antag: human CHRM1 antagonism. CHO-K1 hM1, Fluo-8 calcium fluorescence, ACh EC80 antagonist. inhibition, % at 3 µM. 360,000 compounds, 1.3% hits. P11229. AID 588852;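 active means percent inhibition above its own plate's cutoff, namely the mean of that plate's compound wells plus 3 SD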;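 further: peak over basal fluorescence ratio during 140 s after agonist addition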
Target sequence (P11229 whole entry, looked up): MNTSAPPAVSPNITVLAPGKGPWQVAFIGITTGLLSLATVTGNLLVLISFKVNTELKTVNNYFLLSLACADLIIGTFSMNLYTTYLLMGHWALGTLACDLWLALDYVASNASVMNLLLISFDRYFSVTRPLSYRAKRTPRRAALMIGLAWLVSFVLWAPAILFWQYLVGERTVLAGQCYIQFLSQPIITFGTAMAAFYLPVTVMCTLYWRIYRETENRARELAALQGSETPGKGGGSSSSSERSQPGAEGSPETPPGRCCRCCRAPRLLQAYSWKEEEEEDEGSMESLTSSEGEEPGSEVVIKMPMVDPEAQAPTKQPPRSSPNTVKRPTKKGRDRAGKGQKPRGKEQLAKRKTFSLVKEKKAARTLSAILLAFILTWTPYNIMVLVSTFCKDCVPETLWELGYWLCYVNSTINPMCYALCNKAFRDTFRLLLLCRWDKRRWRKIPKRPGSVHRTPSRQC
M1 PAM: potentiates human M1 receptor response to acetylcholine. P11229. CHO-K1 hM1, Fluo-8 calcium fluorescence, ACh EC20; 0% = ACh EC20, 100% = maximal ACh. activation, % at 3 µM. 360,000 compounds, 0.088% hits. AID 588819; in the data active means activation above about 19%, passing the limit was not always enough
CHO-K1 Ca antag: nonselective inhibitor or artifact in parental CHO-K1 cells; 360,000 compounds, 0.6% hits; AID 602250; ATP-induced calcium, Fluo-8 fluorescence; inhibition, % at 3 µM;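 active means inhibition above a per-plate cutoff, the plate's mean sample inhibition plus 3 SD, cut at about 24% in these data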
M1 ag parental: nonselective activator or artifact in parental CHO-K1 cells; AID 602248; Fluo-8 calcium fluorescence; scaled to maximal ATP response, vehicle zero; 360,000 compounds, 0.48% hits; activation, % at 3 µM; in the data active means activation above about 15%;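 further: untransfected CHO-K1 host cells lacking M1 receptor as counterscreen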
M1 ag: activates human CHRM1 receptor | CHO-K1 hM1, Fluo-8 calcium fluorescence, agonist mode; 0% DMSO, 100% acetylcholine EC100 | activation, % at 3 µM | 360,000 compounds, 0.33% hits | AID 588814;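 active means activation above the run's mean compound activation plus 3 SD, cut at about 16% in these data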;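 further: peak over basal fluorescence ratio within a 140 s kinetic read after compound addition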
A number is an active result; - = inactive; . = not tested or not shown. In the library only some 2.3% were active in any assay of this set; here they are far more common.

SMILES	CHO-K1 Ca PAM	M1 antag	M1 PAM	CHO-K1 Ca antag	M1 ag parental	M1 ag
CCC(C(=O)Nc1ccc(C)cc1)c1ccccc1 (centres undefined)	-	-	-	-	-	-
COc1cc(/C=C2\SC(=S)N(NC(=O)c3ccccc3O)C2=O)ccc1O	-	-	-	-	-	20
O=C(CNC(=O)c1cccc(Cl)c1)Nc1ccc(F)c(F)c1F	-	-	-	-	-	-
CC(=O)N1CCc2ccc(S(=O)(=O)N3CCc4ccccc43)cc21	-	35	-	-	-	-
Cc1cc(C)n(-c2nc(Nc3ccccc3C(F)(F)F)nc(-n3nc(C)cc3C)n2)n1	-	-	-	-	19	-
COc1cccc(C(=O)NCC(=O)N2CCN(c3ccc(C(F)(F)F)cn3)CC2)c1	-	37	-	27	-	-
O=C(C[N+]1(CC#Cc2ccccc2)CCOCC1)c1ccccc1	-	-	-	-	-	-
Cc1cccc(C(=O)Oc2ccc(/C=N/NC(=O)c3ccccc3O)cc2)c1	-	-	-	-	-	-
CCc1nn(CC(=O)NCCCN2CCN(CC)CC2)c(=O)c2cc3occc3n12	-	-	24.0	-	-	-
N#C/C(=C\c1cn(-c2ccccc2)nc1-c1cc2ccccc2o1)c1nc2ccccc2[nH]1	-	-	-	-	-	-
Cc1c(NC(=O)C(C)OC(=O)CCc2c[nH]c3ccccc23)c(=O)n(-c2ccccc2)n1C (centres undefined)	-	-	-	-	-	-
CCN1CCCC1CNC(=O)c1ccc(Sc2ccc(F)cc2)c([N+](=O)[O-])c1 (centres undefined)	-	100	-	-	-	-
Brc1ccc(-c2c[n+]3c(n2-c2ccccc2)SCC3)cc1	-	73	-	-	-	-
Cc1c(C(=O)N2CCN(S(=O)(=O)c3ccccc3F)CC2)oc2c(Cl)cccc12	-	-	-	-	-	16
Cc1cc(C)nc(SCc2ccc(C(=O)N/N=C/C3CCCCC3)cc2)n1	-	-	-	-	-	-
Cc1nc2nc(SCC(=O)N3CCOCC3)nn2c(C)c1Cc1c(F)cccc1Cl	-	-	-	-	-	-
CCCCN(C)CCNC(=O)CN1C(=O)CSc2ccc(S(=O)(=O)N3CCOCC3)cc21	-	42	-	-	-	-
O=C(N/N=C/c1ccc(Cl)cc1)C1CC12CCC2 (centres undefined)	-	-	-	-	-	-
Cc1ccnc(N/C=C(\C#N)c2nc(-c3cccc(Br)c3)cs2)c1	-	43	-	39	85	161
Cc1ccc(NC(=O)CCn2c(=O)c3cccn3c3ccccc32)cc1C	-	-	-	-	-	-
CCOC(=O)N1CCC(=NNC(=O)Cn2ccc(C(F)(F)F)n2)CC1	-	-	-	-	-	-
O=C(N/N=C/C1C(c2ccccc2)C1(Cl)Cl)c1cccc(Br)c1 (centres undefined)	-	-	-	-	-	-
COc1ccc(OC)c(NS(=O)(=O)c2cccc3cccnc23)c1	-	-	-	-	-	-
CCN(C[C@H]1N[C@@](Cc2ccccc2)(C(=O)OC)[C@H]2C(=O)N(C)C(=O)[C@@H]12)C(=O)c1ccccc1	-	-	-	-	-	-
CCOC1=C2CN(S(=O)(=O)c3ccc(C)cc3)[C@H](c3cccc(Cl)c3)C[C@H]2[C@H]2C(=O)N(c3ccccc3)C(=O)[C@H]2C1	-	-	-	-	-	-
SMILES	CHO-K1 Ca PAM	M1 antag	M1 PAM	CHO-K1 Ca antag	M1 ag parental	M1 ag
CCN(CC)CC(C)(C)C(=O)/C=C/c1ccc(/C=C/C(=O)C(C)(C)CN(CC)CC)cc1	-	-	-	25	-	-
O=C(NN1C(=O)/C(=C/c2ccc(O)cc2)SC1=S)c1ccccc1O	-	-	-	-	-	-
CN(Cc1nccs1)C(=O)c1ccc2nc(Cc3ccccc3F)oc2c1	-	-	-	-	-	-
Cc1ccc(OCCCCN2CCCCC2)c(C)c1	-	-	-	-	-	-
Cn1c(C(=O)NCCCN2CCc3ccccc3C2)cc2c(=O)n(C)c3ccccc3c21	-	34	-	-	-	-
CC(C)CNC(=O)C1c2ccccc2Oc2ccccc21	-	-	-	-	-	-
